Measured values reported in the OligoGym collection.

molecular target: ZNF836; experiment: pooled miR-30 sensor sort-seq; sequence = guide strand; conditions: shRNA
Further: reference of the scale not given here.

Sequence | sensor-assay potency score (higher = more potent)
TAAGACTTGAAGACACTCTAAA | -0.52
TAGGAGAACATCTAAAGGCTTT | 0.15
TTTGTTTCCACTATGAACTGTC | 1.2
TTCAGTTTGAAATTTCTGCAGT | 0.363
TAACTTTGACTAAAGGACTTGC | 0.219
TTGAACGCTGAGTATAGGCTTT | 0.0637
TTTGTTTTCTACATCCTCTTGA | 0.866
TTGTTTTAAGACTCTCTGCAGT | -0.237
TTGACTGAAGACCTTGTCGCAT | -0.213
TTTCTCTGTAGTATGTACCATC | -0.51

molecular target: ZNFX1; experiment: as above; conditions: shRNA

Sequence | sensor-assay potency score (higher = more potent)
TTCTCTGCTATCTTGTAGCGGG | -0.426
TAATTTGCCAAACAGACTCGTT | -0.716
TAACACACAACCAAGATGGGGA | 0.323
TTGTCCACAACATGGACCCTGA | -0.839
TTGAATAATAGCCAGTTCCCTT | -1.02
TTTGTCCACAACATGGACCCTG | -0.317
TAGACCTCTACTGCTATGCTAT | -0.477
TTCAATCTCTTCTAGCCGCTGT | 0.737
TTTATTATGAGAGTTAGTCTGC | 0.368
TACAACTGTAGCCAGAGCCTAT | -0.979
TTGGTCTCTAGCTTCGTCGCTG | 0.295
TTTCTCTTCTAAGACATGCATC | -0.81
